# AHR activator: AHR activators, primary screen, cell-based, luminescence, luciferase reporter, human. Aryl hydrocarbon receptor (Homo sapiens), P35869. AHR-responsive luciferase reporter cells. activation, % at 5 µM. 2.5% of 320,000 active. AID 2796, 2010; in the data active means activation above about 47%;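 further: 0% = vehicle wells and 100% = reference agonist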
# DAX1 inh: DAX1 (NR0B1) inhibitors, primary screen, cell-based, HEK293, Gal4-DAX1, luciferase luminescence | Nuclear receptor subfamily 0 group B member 1 (Homo sapiens), P51843 | HEK293 Gal4-DAX1 luciferase reporter | inhibition, % at 6.75 µM | 0.99% of 340,000 active;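 active means inhibition above the mean over all tested compounds plus 3 SD, cut at about 4.2% in these data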;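 further: 0% = DAX1-transfected cells with DMSO and 100% = empty-vector control cells with DMSO; inhibition shows as a rise in luminescence from relieved DAX1 repression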
# Target sequence (P51843 207-470 limits assumed): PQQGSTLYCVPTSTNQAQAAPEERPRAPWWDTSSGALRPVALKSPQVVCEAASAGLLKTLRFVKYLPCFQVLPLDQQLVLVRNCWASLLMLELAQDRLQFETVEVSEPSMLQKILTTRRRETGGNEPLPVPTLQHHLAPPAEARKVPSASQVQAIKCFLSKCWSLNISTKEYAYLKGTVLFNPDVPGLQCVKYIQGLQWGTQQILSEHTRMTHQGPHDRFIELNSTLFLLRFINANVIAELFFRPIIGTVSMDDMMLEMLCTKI
# HSF1 inh: HSF1 inhibitors in luciferase reporter cells, primary screen, cell-based, NIH3T3, luminescence. 0.77% of 300,000 active. activity change, negative = inhibition, % at 7.5 µM (by protocol). NIH3T3-HGL HSE-luciferase, MG132-induced, luminescence 8 h; hits give low values. AID 2098, 2009;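 active means more than half of replicate wells show activity change below -50%, luminescence cut by over half; inconclusive means some wells, but at most half, below -50%; inactive means no replicate well below -50%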;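 further: luciferase reports HSF-1 transcriptional activity via heat shock element; 0% = median of DMSO wells and -100% = zero luminescence signal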
# GAA850 FXN act: FXN promoter activators, primary screen, cell-based, luciferase luminescence, HEK293 lucGAA850; activation, % at 6 µM; AID 540364, 2011; HEK293 lucGAA850 FXN promoter luciferase reporter, 24 h; percent of 10 µM SAHA response; 0.56% of 360,000 active;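 active means activation above the average of all compounds screened plus 3 SD, cutoff fixed separately per campaign, cut at about 7.5% in these data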;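 further: 0% = DMSO wells and 100% = 10 µM SAHA wells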
# HSF1 activator: HSF-1 activators, primary screen, NIH3T3-HGL cells, MG132 stress, luminescence, single point | NIH3T3-HGL HSF-1 luciferase reporter, 8 h; 100% = twice DMSO control signal | activation, % at 9 µM | 1.7% of 300,000 active;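 active means mean replicate activation of at least 50% with a set share of replicates each reaching 50%; inconclusive means only one of those two conditions met; inactive means mean below 50% and too few replicates reaching it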;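 further: 0% = median of the neutral control wells and 100% = twice that signal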
# HSP90 inh: HSP90 inhibitors, primary screen, cell lysate, luminescence | Heat shock protein HSP 90 (rabbit reticulocyte lysate; luciferase refolding) | Rabbit reticulocyte lysate, luciferase refolding luminescence, 3 h | inhibition, % at 5.6 µM | 0.91% of 290,000 active | AID 1789, 2009;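 active means inhibition above the screen-wide mean plus 3 SD, computed separately per campaign, cut at about 16% in these data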;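 further: 0% = DMSO wells and 100% = 60 µM geldanamycin wells; inhibitors lower the luminescence because luciferase stays unfolded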
# * hit, by the source's call; ? = inconclusive; · = no result given. Sampled rows, rich in hits. Any-hit rate of the full collection: about 5.9%.
SMILES,AHR activator,DAX1 inh,HSF1 inh,GAA850 FXN act,HSF1 activator,HSP90 inh
CCN(CC)CCCN1C(=O)c2oc3ccccc3c(=O)c2C1c1cccc(OC)c1OC (stereo not given),2.8,0.7,30.8,0.3,67.4*,-1.2
CCN(CC)S(=O)(=O)c1cccc(NC(=O)/C=C/c2ccc([N+](=O)[O-])cc2)c1,7.5,-3.7,13.8,0.2,69.9*,-1.1
Cc1nnc(SCc2nc(N)nc(Nc3ccccc3)n2)s1,7.4,3.2,3.8,4.5,13.5,-2.6
O=C(Nc1nnc([C@H]2C[C@H](O)[C@@H](CO)O2)s1)Nc1ccccc1C(F)(F)F,·,·,·,1.8,·,·
S=C(NCc1ccc(Cl)cc1)Nc1ccncc1,-0.3,-2.2,-3.5,-2.4,-0.2,1.3
Cc1ccc(C2NNC(=O)C2NC(=O)c2ccccc2)cc1 (stereo not given),7.7,4.5*,35.3,5.1,64.8*,2.0
O=C1CCCC(=O)C1Sc1ccc(Cl)cc1,0.1,1.1,-5.0,-1.0,7.7,3.0
Cc1ccc(CN=C2NC(=O)C(CC(=O)NCCc3ccccc3)S2)cc1 (stereo not given),1.6,0.6,-5.5,-1.8,-10.0,-0.1
CN(c1ccc(C(=O)Nc2ccc3c(c2)OCO3)cc1)S(C)(=O)=O,19.4,1.0,11.7,4.0,12.5,-0.1
NC1=NC(=O)/C(=C\c2ccc(-c3ccc(Cl)cc3)o2)S1,51.0*,1.0,11.3,6.2,-4.0,-8.3
Oc1ccccc1-c1cc(C(F)(F)F)[nH]n1,·,·,·,·,·,-2.9
Cc1cccc(OCC(=O)NC(C)C(=O)N/N=C/c2c(OCc3ccccc3)ccc3ccccc23)c1 (stereo not given),87.6*,-0.6,10.8,0.8,15.2,2.3
O=C(NNC(=O)c1c(F)cccc1F)c1sccc1-n1cccc1,1.6,0.6,0.1,0.0,2.9,1.0
O=C(CC(=O)c1ccccc1O)c1cccc(F)c1,11.3,0.3,17.5,3.4,39.4,5.7
N#Cc1ccc(OCC(=O)N(C2CCCCC2)C2CCS(=O)(=O)C2)cc1 (stereo not given),0.5,-0.4,·,1.0,·,·
O=C(CCl)Nc1cccc(Oc2ccccc2)c1,1.1,-1.8,37.4,-4.0,74.0*,1.8
O=C(N/N=C/c1cccc([N+](=O)[O-])c1)c1cccs1,1.0,0.8,23.5,2.8,53.6*,-5.5
O=C(CC(=O)c1ccccc1O)c1ccc(F)cc1,26.9,-0.4,37.5,0.8,75.2*,1.5
COC(c1ccccc1)(c1ccccc1)C(Oc1nccc(C)n1)C(=O)O (stereo not given),0.3,0.5,-3.5,1.5,-0.2,-3.4
COC(=O)c1nnn(-c2nonc2N)c1CN1CCCC1,0.9,4.4*,-2.6,2.0,5.7,-5.0
Cc1noc(C)c1NC(=O)Nc1cccc2c1O[C@@H](CN(C)C(=O)Nc1ccc3c(c1)OCO3)[C@@H](C)CN([C@H](C)CO)C2=O,0.2,1.6,·,-1.8,·,·
c1cnc2c(C3NCCc4c3[nH]c3ccccc43)cccc2c1 (stereo not given),18.9,5.0*,7.2,-6.3,7.8,2.5
COc1ccccc1NC(=O)C(C)OC(=O)C1CCN(S(=O)(=O)c2ccccc2C(F)(F)F)CC1 (stereo not given),·,-0.4,·,-0.8,·,·
Cc1ccc(CCNC(=O)c2cc(-c3ccncc3)nc3ccccc23)cc1,18.0,2.0,26.4,0.9,44.8,-1.6
O=C(CSc1nc2ccccc2c(=O)n1-c1ccccc1Cl)NCC1CCCO1 (stereo not given),-0.3,0.1,·,1.3,·,·
SMILES,AHR activator,DAX1 inh,HSF1 inh,GAA850 FXN act,HSF1 activator,HSP90 inh
COc1cc2c(cc1OC)C(C(=O)NC1CC1)C1c3ccccc3CCN1C2=O (stereo not given),0.6,0.5,-61.0*,-1.1,-67.9,-0.1
Cc1ccc(-n2ncc3c(NCCCN4CCCC4=O)ncnc32)c(C)c1,-2.2,0.6,3.3,1.9,-5.8,-0.7
COCCNS(=O)(=O)c1ccc(C2CNC(=O)C2)cc1 (stereo not given),-0.1,5.2*,2.2,-1.2,-9.6,3.4
COC(=O)[C@]1(C)N[C@H](CN(C)C(=O)Nc2ccc(Cl)cc2)[C@@H]2C(=O)N(C)C(=O)[C@@H]21,2.5,0.2,·,1.1,·,·
COc1cccc(NC(=O)c2oc3ccccc3c2NC(=O)C2CC2)c1,11.9,-1.6,-1.2,0.7,-5.8,2.4
CN1CCN(C(=O)c2ccc(S(=O)(=O)Nc3ccccc3)cc2)CC1,-1.6,0.2,·,1.0,·,·
Cc1cccc2cc(C#N)c(NCCNC(=O)c3ccccc3)nc12,·,-0.6,·,0.8,·,·
CNC(=O)c1ccsc1NC(=O)c1ccccc1,49.4*,0.7,11.1,3.0,9.3,·
CN(C)c1nc(N(C)C)n(C(=O)c2cccs2)n1,-2.0,1.2,-10.1,0.4,-9.7,2.0
Cc1nc(C/C(=N\N)c2ccc(O)cc2O)cs1,8.1,0.6,7.3,-0.4,15.3,-2.0
CC(=O)NCCCOc1ccc([N+](=O)[O-])cc1Cl,1.1,0.2,10.3,5.2,55.6*,-0.7
COc1ccc(N=Cc2c(O)ccc3ccccc23)cc1,1.4,1.3,-58.4*,-0.1,-64.8,1.0
Fc1ccc(NC(=S)N2CCc3ccccc3C2)c(F)c1,41.4,5.6*,20.6,2.9,34.3,-1.0
COCCNC(=O)c1c[nH]c2ccc(S(=O)(=O)N3CCc4ccccc43)cc2c1=O,11.3,-1.8,5.4,-0.3,5.6,-3.4
O=[N+]([O-])c1ccc2ncnc(Nc3ccc4c(c3)OCCO4)c2c1,43.4,-1.4,-26.9,-4.0,-30.8,-1.1
Cc1ccc(C(=O)NCCn2cc(SCC(=O)Nc3nnc(C)s3)c3ccccc32)cc1,-1.1,-2.3,-46.6,-7.3,-53.2,50.0*
CCCCn1c(SCc2c(C)noc2C)nc2cc(S(N)(=O)=O)ccc21,4.6,1.5,30.4,6.0,51.7*,8.9
CCCNc1c(N)n(-c2ccccc2)c(=O)[nH]c1=O,5.8,6.1*,-11.5,1.7,24.3,0.5
NS(=O)(=O)c1ccc(CCNC(=O)c2cc(-c3ccccc3)nc3ccccc23)cc1,12.0,-1.9,21.0,-0.4,64.1*,-5.5
CN(C)C(CNC(=O)c1ccc2ccccc2n1)c1ccccc1 (stereo not given),23.6,-0.6,5.8,3.5,4.6,-3.0
O=C(NCc1ccco1)c1ccc(COc2cc(Cl)ccc2Cl)cc1,-4.2,1.4,31.2,3.7,76.1*,-3.9
O=c1[nH]c(CCl)nc2cc(-c3ccc(F)cc3)sc12,-2.6,-0.5,17.5,3.1,52.6*,15.5
OCCCCCN=c1cc(-c2ccccc2)oc2ccc(Cl)cc12,6.1,2.1,69.3,-1.7,97.7*,-4.7
N#CC(C#N)=Cc1ccc(NC(=O)c2ccc(Br)cc2)cc1,5.0,-0.1,7.5,4.3,10.7,-1.0
O=C(NCC1CCCO1)c1ccc(-c2ccccc2Cl)o1 (stereo not given),10.5,2.3,40.9,4.0,58.8*,·
Cc1c(-c2nc(N)nc(Nc3ccccc3)n2)oc2ccccc12,-7.7,2.0,38.1,6.1,76.4*,-1.8
